Screening results from PubChem BioAssay.
Shn3 3UTR inh: reduction of Shn3 3'UTR firefly luciferase signal, primary screen, Schnurri-3 inhibitor project, cell-based, Clone20 osteoblasts, set 2; Clone20 osteoblast Shn3 3'UTR firefly luciferase, 24 h; inhibition, % at 12.5 µM; 0.52% of 360,000 active;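 active = mean inhibition of at least 75% with every replicate also reaching 75%; inconclusive = mean inhibition at least 75% but some replicate below; inactive = mean inhibition below 75%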;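 note: 0% = median of neutral control wells and 100% = pilot-screen positive control compound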
NCOA3 inh: SRC3 coactivator transcriptional activity inhibitors, primary screen, cell-based, luminescence; HEK293 GAL4-SRC3 luciferase reporter; 0.17% of 360,000 active; Nuclear receptor coactivator 3 (Homo sapiens), Q9Y6Q9; inhibition, % at 3.6 µM;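 active = inhibition above a per-campaign cutoff, the mean of all compounds plus 3 SD, cut at about 60% in these data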;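 note: 0% = DMSO-treated cells and 100% = gossypol-treated cells at 36 µM; higher means less SRC3-driven luciferase light from the GAL4 reporter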
Target sequence (Q9Y6Q9 whole entry, looked up, the tested form may be a part): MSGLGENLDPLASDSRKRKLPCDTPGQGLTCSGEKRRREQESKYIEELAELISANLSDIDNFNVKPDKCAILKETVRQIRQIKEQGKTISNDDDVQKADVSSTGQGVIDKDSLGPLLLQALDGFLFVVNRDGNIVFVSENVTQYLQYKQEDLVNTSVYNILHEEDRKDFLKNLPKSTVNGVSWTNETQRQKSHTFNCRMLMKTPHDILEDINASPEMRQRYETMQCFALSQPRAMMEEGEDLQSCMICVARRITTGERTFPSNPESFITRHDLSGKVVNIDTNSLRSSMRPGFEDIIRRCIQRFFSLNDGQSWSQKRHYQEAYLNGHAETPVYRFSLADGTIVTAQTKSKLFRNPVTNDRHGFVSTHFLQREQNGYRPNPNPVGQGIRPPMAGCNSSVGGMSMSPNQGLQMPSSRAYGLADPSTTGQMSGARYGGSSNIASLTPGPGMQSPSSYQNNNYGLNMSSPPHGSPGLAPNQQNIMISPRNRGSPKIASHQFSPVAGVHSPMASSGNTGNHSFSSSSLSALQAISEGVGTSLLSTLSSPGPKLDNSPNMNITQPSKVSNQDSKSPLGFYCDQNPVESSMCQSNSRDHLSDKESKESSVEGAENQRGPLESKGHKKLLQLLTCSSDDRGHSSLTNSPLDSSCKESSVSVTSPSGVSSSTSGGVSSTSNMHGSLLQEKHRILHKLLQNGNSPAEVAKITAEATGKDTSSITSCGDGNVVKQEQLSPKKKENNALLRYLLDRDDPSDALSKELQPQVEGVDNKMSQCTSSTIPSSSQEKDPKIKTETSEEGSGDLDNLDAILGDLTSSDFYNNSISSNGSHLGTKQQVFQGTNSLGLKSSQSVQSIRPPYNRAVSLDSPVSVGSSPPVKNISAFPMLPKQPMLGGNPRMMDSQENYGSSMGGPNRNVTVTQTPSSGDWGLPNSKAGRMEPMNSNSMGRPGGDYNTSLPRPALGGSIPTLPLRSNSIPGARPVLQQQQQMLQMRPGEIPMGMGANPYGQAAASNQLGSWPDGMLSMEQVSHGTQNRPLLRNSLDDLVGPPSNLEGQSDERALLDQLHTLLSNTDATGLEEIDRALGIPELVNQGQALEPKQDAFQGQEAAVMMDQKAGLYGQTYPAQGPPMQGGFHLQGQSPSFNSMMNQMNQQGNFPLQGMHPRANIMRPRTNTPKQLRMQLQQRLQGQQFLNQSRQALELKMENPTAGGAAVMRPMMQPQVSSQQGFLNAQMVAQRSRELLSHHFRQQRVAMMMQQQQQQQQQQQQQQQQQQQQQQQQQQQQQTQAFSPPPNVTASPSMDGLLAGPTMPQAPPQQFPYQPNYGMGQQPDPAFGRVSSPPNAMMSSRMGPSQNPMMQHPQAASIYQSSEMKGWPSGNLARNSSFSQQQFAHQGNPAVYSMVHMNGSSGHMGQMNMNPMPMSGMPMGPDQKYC
EBV LMP1 NFkB: EBV LMP1-driven NF-kappaB luciferase reporter inhibitors, primary screen, cell-based, luminescence, single point. LMP1-induced NF-kappaB luciferase reporter cells. inhibition, % at 12.5 µM. 0.69% of 350,000 active. AID 504558, 2011; in the data active = inhibition above about 41%; inconclusive = no clear call, values can overlap the other calls;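 note: 0% = neutral control wells and 100% = reference inhibitor control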
NCOA1 inh: SRC1 coactivator transcriptional activity inhibitors, primary screen, cell-based, luminescence. HEK293 GAL4-SRC1 luciferase reporter. 0.12% of 360,000 active. AID 588354, 2011. inhibition, % at 3.6 µM;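 active = inhibition above the campaign mean plus 3 SD, with each screening campaign given its own cutoff, cut at about 60% in these data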;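 note: 0% = DMSO treated cells and 100% = gossypol at 36 µM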
SRC2 inh: inhibition of GAL4-SRC2 driven luciferase reporter, primary screen, SRC2 inhibitor project, cell-based, luminescence. 0.17% of 370,000 active. AID 651957, 2012. Nuclear receptor coactivator 2 (Homo sapiens), Q15596. inhibition, % at 9 µM. HEK293 GAL4-SRC2 luciferase reporter;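 active = inhibition above the mean inhibition of all tested compounds plus 3 SD, set per campaign, cut at about 52% in these data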;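 note: 0% = DMSO treated cells and 100% = cells given Gossypol at 36 µM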
NR5A2 inv ag: LRH-1 (NR5A2) inverse agonists, primary screen, cell-based, luminescence, HEK293T, StAR-luciferase reporter | LRH-1 transfected, 24 h | inhibition, % at 3.6 µM | 0.13% of 360,000 active | AID 602396, 2012;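 active = inhibition above the mean inhibition of all tested compounds plus 3 SD, cut at about 73% in these data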;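 note: 0% = DMSO wells and 100% = reporter-only cells lacking LRH-1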
* marks the source's active call; other numbers are inactive results; ? = inconclusive; . = not tested or not shown. This is a sample that favours compounds with a hit; in the whole collection about 1.2% have one here.

SMILES	Shn3 3UTR inh	NCOA3 inh	EBV LMP1 NFkB	NCOA1 inh	SRC2 inh	NR5A2 inv ag
CCCCN1C(C)=CC(=C2C(=O)c3ccccc3C2=O)C=C1C	14.8	-69.6	3.5	-128.5	-93.0	-110.1
CCCCCC(=O)N1CCN(c2ccc(C(C)=O)cc2F)CC1	3.8	-29.9	76.5*	-1.8	-4.5	3.3
CC(C)C[C@H]1COc2cc(Br)ccc2S(=O)(=O)N1Cc1cn(Cc2ccc(F)cc2)nn1	.	.	.	.	15.6	.
CCOC(=O)C1=CCC(c2ccc([N+](=O)[O-])cc2)N(S(=O)(=O)c2ccc(C)cc2)C1 (stereo unspecified)	.	.	.	.	1.5	.
CCc1nc(SCC(=O)c2ccc3c(c2)OCCO3)c2ccccc2n1	-34.0	1.7	40.5*	9.5	3.6	30.3
Cc1ccc(/C=C2/SC(=S)N(c3ccc(S(=O)(=O)Nc4nccs4)cc3)C2=O)cc1	.	13.7	66.9*	22.7	16.9	8.0
CC[n+]1c(/C=C2/C=C(C)CC(C)C2)sc2ccccc21 (stereo unspecified)	77.7	18.8	-6.1	-15.1	-2.4	9.3
c1ccc(-c2nc(N3CCCCCC3)c3ccccc3n2)nc1	79.8	25.1	31.8	-3.7	18.0	94.2*
COc1cccc(N2CCN(CC(=O)NCc3c(F)cccc3F)CC2)c1	.	.	.	.	7.0	.
O=C(Nc1ccccc1)Nc1cc(OCC(F)(F)F)cc(OCC(F)(F)F)c1	93.4*	66.9*	-4.9	8.9	17.3	59.1
C[N+](C)(C)C[C@H](O)CC(=O)[O-]	4.4	3.1	51.2*	-5.4	-15.4	-2.9
CCC(=O)NC(c1ccc(C)cc1)c1cc(Cl)c2cccnc2c1O (stereo unspecified)	79.1	26.4	43.0*	-1.4	.	-2.7
CCC(/C=C1\Sc2ccc(OC)cc2N1CC)=C\c1sc2ccc(OC)cc2[n+]1CCCS(=O)(=O)[O-]	74.9	2.4	17.6	3.1	16.2	7.9
CCSc1nc(-c2ccccc2)nc(C(Cl)Cl)n1	23.3	-10.8	67.4*	-29.3	20.5	9.9
Cc1cc(Oc2ccc(N)cn2)cc(C)c1Cl	.	-11.8	-7.4	3.8	14.8	8.7
O=C(CSCc1nc2ccccc2[nH]1)Nc1ccccc1	-3.1	-2.4	59.5*	-36.2	-21.0	5.9
Cc1cccc(CS(=O)(=O)c2ncc(Cl)c(C(=O)Nc3c(C)cccc3C)n2)c1	82.4	-23.0	11.1	-131.3	3.8	-26.4
Cc1cc(NC(=O)c2cccc(COc3ccc(Br)cc3)c2)no1	5.5	-105.5	43.5*	-140.6	-60.4	-223.9
COc1cc(OC)c(OC)cc1CNc1cc(C)ccc1OC	88.5*	26.7	13.2	9.0	29.3	26.0
Cc1ccc(-c2ccc(/C=N/c3ncn[nH]3)o2)cc1Cl	-2.9	5.1	58.8*	-16.3	-4.3	-12.4
C=CCN(C)CC#Cc1ccc(OC)cc1	.	.	.	.	11.1	.
Cc1cc(C)c(OCCCn2ccnc2)c(C)c1	0.3	-11.7	11.6	1.1	9.7	2.4
CCCc1nnc(NC(=O)c2nc(S(=O)(=O)Cc3cccc(C)c3)ncc2Cl)s1	93.2*	4.5	9.4	-41.0	18.1	13.2
CCCCNC(=O)C[C@H]1C[C@@]2(C(=O)OC)C(=C[C@H](C3CCCC3)O[C@@H]2C)N(CCc2ccc(OC)c(OC)c2)C1=O	.	.	.	.	2.6	.
CCCN(CCC)c1nc(-c2ccccn2)nc2ccccc12	76.4	64.1*	36.7	50.2	7.8	28.3
SMILES	Shn3 3UTR inh	NCOA3 inh	EBV LMP1 NFkB	NCOA1 inh	SRC2 inh	NR5A2 inv ag
Nc1nc(N)nc(-c2cccc([N+](=O)[O-])c2)n1	12.3	-37.0	.	0.4	-25.6	-7.9
CCN(CC)S(=O)(=O)c1cccc(NC(=O)CNc2cccc(S(=O)(=O)N3CCOCC3)c2)c1	88.1*	28.4	24.6	27.2	.	41.5
CC(=C/c1ccccc1)/C=N/n1c(-c2ccncc2)n[nH]c1=S	2.8	58.0	56.5*	62.8*	35.9	10.9
Cc1ccc(C(=O)/C=C/C(=O)c2ccc(C)cc2)cc1	37.9	4.7	45.0*	-66.3	8.0	-1.5
Cc1nc2nc(-c3ccc(F)cc3)cn2nc1C	-19.6	-101.3	13.2	-112.3	-4.5	-183.9
CC(C)(C)c1ccc(Oc2ccc(NC(=O)c3ccccc3C(=O)O)cn2)cc1	44.1	47.1	.	34.2	84.6*	34.5
OCCCN1CCC2(CCC(c3ccccc3)CC2)C1 (stereo unspecified)	.	.	.	.	5.3	.
Cc1c(C(=O)Nc2cccc(C(F)(F)F)c2)oc2ccc(S(=O)(=O)N3CCOCC3)cc12	88.0*	-10.2	16.5	-16.6	-7.3	1.1
CCn1c2c(n(C(C)=O)c1=O)C[C@@H](c1ccccc1)[C@@H](C)[C@@H](C(=O)N1CCCC1)C2	.	.	.	.	13.7	.
CCOC(=O)c1nc(S(C)(=O)=O)ncc1Cl	96.1*	-15.5	-14.9	-58.7	11.1	-35.7
N=c1c2c(n(Cc3ccc(Br)cc3)c3c1CCC3)CCCC2	82.3	74.8*	12.3	42.4	-19.3	92.7*
CSc1ccccc1C(=O)N1CCC2(CC1)CC(=O)c1ccccc1O2	13.4	12.1	?	5.5	7.0	-1.3
Cc1ccc(/C=N/Nc2cccc(C(=O)O)c2)s1	19.5	-116.4	13.8	-152.8	-63.8	-159.7
CCCC(=O)NC(c1ccco1)c1cc(Cl)c2cccnc2c1O (stereo unspecified)	43.3	9.9	33.6	-6.4	1.2	8.1
Oc1c(I)cc(I)c2cccnc12	94.1*	18.7	-3.4	-10.2	-32.3	1.9
O=C(N/N=C(\CC(=O)c1cccs1)C(F)(F)F)c1cccnc1	17.8	13.6	-1.5	4.6	-22.9	4.5
O=C(N[C@@H]1C/C=C\C[C@@H](CC(=O)N(CCO)Cc2ccccc2)C(=O)NC[C@H](c2ccccc2)OC1=O)OCC1c2ccccc2-c2ccccc21	87.8*	-4.5	7.9	-16.5	-27.8	-20.2
COc1ccccc1[C@]1(C)ON(c2ccccc2C(F)(F)F)C1=O	-5.0	7.4	73.3*	-20.9	26.1	15.5
CCCCNC(=O)C[C@H]1C[C@@]2(C(=O)OC)C(=C[C@H](COCc3ccccc3)O[C@@H]2C)N(Cc2ccco2)C1=O	.	.	.	.	-0.8	.
COC(=O)[C@]12C[C@H](CC(=O)N3CCN(C(=O)C4CC4)CC3)C(=O)N(CCc3ccc(OC)c(OC)c3)C1=C[C@H](C(C)(C)C)O[C@@H]2C	.	.	.	.	6.8	.
Cc1ccc(NC(=O)C2=C(c3ccccc3)S(=O)(=O)CCS2(=O)=O)cc1	95.9*	-31.1	93.5*	-59.6	74.0*	56.3
CCCCC(CC)C(=O)O (stereo unspecified)	-0.1	1.8	2.4	-3.0	-2.1	17.4
C=CCN1c2ccccc2[C@]23C[C@@H](C(=O)OC)N(C(=O)c4ccc(Br)cc4)C2=NC(C(=O)OC)=C(C(=O)OC)[C@H]13	41.2	-19.1	3.1	-10.1	-6.4	4.5
CC(=O)NC(C)c1cc(Cl)c2cccnc2c1O (stereo unspecified)	26.7	37.7	8.7	29.6	12.4	33.0
